Compound activity deposited in PubChem by National Center for Advancing Translational Sciences (NCATS).
This is one part of a sample in which hits are shown more often than they occur.
Pf Dd2 inh – blocks in vitro growth of P. falciparum Dd2 | Potency, µM (top dose mostly 28.9 µM), most hits filed as inhibitors | actives 4.3% (n = 120,000) | P. falciparum Dd2 growth, SYBR Green, 72 h; active = well fitted inhibition curve with a large enough effect; also: nearly all actives have a fitted effect of over 65% in size
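Readout: SYBR Green fluorescence, 485 nm excitation, 535 nm emission, after ~16 h lysis at 37C. Before that, Dd2-infected red cells (2.5% hematocrit) grew 72 h with compound, 29 uM top final concentration.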
Each line names hits and unclear results; the compound was inactive in the other large screens; ! = not active in a repeat.

COc1ccc(OC)c(NC(=O)CSc2c3c(nc4cc(Cl)ccc24)CCCC3)c1	Pf Dd2 inh 8.9µM
Cc1ncc2n1C(=O)N(C1CCN(C(=O)c3ccccc3Cl)CC1)C2	none
Cc1ccc(C(=O)NCCC(=O)N2CC[C@@](C)(O)[C@@H](O)C2)cc1	none
CCOc1ccc(CN2C(=O)c3ccccc3Sc3ccc(C(=O)NCc4ccc5c(c4)OCO5)cc32)cc1	Pf Dd2 inh 10µM
CCOC(=O)c1ccc(NC(=O)Nc2cc3c(cc2N2CCCC2)n(C)c(=O)n3C)cc1	none
COc1ccc(-n2nc3c(N4CCCC(C(=O)NCCc5ccccc5C)C4)nnc(C)c3c2C)cc1 (stereo not drawn)	Pf Dd2 inh 8.9µM
COCCNC(=O)c1cc(-c2cnn(Cc3ccccc3)c2)cc2ncn(C)c12	none
C[C@@H]1C(=O)O[C@H]2[C@H]1CC[C@@]1(C)Cc3sc(NC(=O)c4ccc(F)c(Cl)c4)nc3[C@@H](C)[C@H]21	Pf Dd2 inh 11.2µM
CC[C@@H]1[C@@H](NC(=O)CCCn2nnc(-c3ccc(F)cc3)n2)[C@@H]2CCO[C@H]12	none
CC1=C[C@@H](CN2CCCCC2)[C@H](C(C)C)C[C@H]1Cc1nnc(-c2cncn2C)o1	Pf Dd2 inh 7.9µM
CCN1C(=O)C2CC3(CCN(S(=O)(=O)c4cccc(OC)c4)CC3)CN2C1=O (stereo not drawn)	none
COc1ccccc1-c1cc(C(=O)N2CCN(c3ncccn3)CC2)c2cnn(C)c2n1	none
COCCCn1c(C)cnc1C1CCN(C(=O)COc2ccccc2)C1 (stereo not drawn)	none
Cc1nc2ccccc2n1CCc1nc2c3ccccc3nc(SCC(=O)Nc3ccc(C(C)C)cc3)n2n1	Pf Dd2 inh 8.91µM
Cc1ccc(CN2Cc3[nH]cnc3C[C@H]2c2nc(-c3ccc4ccccc4c3)no2)cc1	none
CC(C)NC(=O)c1cnc2c(c1)N(C(=O)Cc1ccc(C(C)C)cc1)CCC2	none
COc1ncccc1-c1cnc2[nH]cc(CC(=O)Nc3ccccc3)c2c1	none
Cc1nc(C)n(CCCn2ccnc2-c2cc3n(n2)CCCNC3)n1	none
Cc1cnc(-c2cccnc2)n1C1CCCN(C(=O)C2CC2)C1 (stereo not drawn)	none
Cc1ccccc1Cn1c(=O)n(Cc2ccco2)c(=O)c2oc3ccccc3c21	none
Cc1sc2ccn(Cc3ccc(F)cc3)c(=O)c2c1C(=O)NC1CCCC1	none
Cc1cccc(S(=O)(=O)c2cn(C)c3cc(N4CCN(c5ccccc5)CC4)c(F)cc3c2=O)c1	none
CN1c2cc(C(=O)NCc3ccc(Cl)cc3)ccc2C(=O)N2CCCCC21 (stereo not drawn)	none
CCCNC(=O)C1c2ccccc2C(=O)N(CCOC)C12CCCCC2 (stereo not drawn)	none
CN(Cc1cc(C[C@@H]2C[C@H](NCc3ncc[nH]3)C2(C)C)no1)c1ccccc1	none
CCc1cccc(-n2c(=O)c3cccnc3n2CC(=O)NCc2ccccc2Cl)c1	Pf Dd2 inh 2.24µM
Cc1nc(N2CCC(NC(=O)c3ccccc3F)CC2)cc(C(F)(F)F)n1	none
COCCOc1cc(=O)n2c(c1C(=O)NCCC1=CCCCC1)CCOCC2	none
Cc1nn(-c2ccc(C(C)C)cc2)c(C)c1[C@@H]1C=C[C@@H](NC(=O)NC2CCCCC2)C1	Pf Dd2 inh 10µM
CC(C)(CC(=O)O)CC(=O)N[C@H]1C[C@H]2C(=O)Nc3ccc(/C=C/c4ccccc4)cc3C(=O)N2C1	none
CCOc1cc(C2c3c(oc4cc(C)cc(C)c4c3=O)C(=O)N2CCO)ccc1O (stereo not drawn)	none
Cn1c(=O)c2ccnn2c2ccc(C(=O)Nc3ccc(N4CCOCC4)cc3)cc21	none
Cc1ncccc1C(=O)N1CCCC(c2nc(-c3ccccc3)no2)CCNC(=O)CC1 (stereo not drawn)	none
O=C(C1CCOCC1)N1CCC(Oc2nccnc2N2CCOCC2)C1 (stereo not drawn)	none
Cc1cc(C)c(S(=O)(=O)c2nnn3c2nc(NCCCOC(C)C)c2ccccc23)c(C)c1	none
CCCCN1CCN(C(=O)c2cnc(-c3ccccc3)nc2-c2ccncc2)CC1	none
CCn1ncc(CN2CCCN(Cc3ccncc3)C(c3ccccc3)CC(=O)NCC2)c1C (stereo not drawn)	none
COc1ccc(C)cc1NC(=O)N(Cc1ccc(C)o1)C1CCN(C(C)=O)CC1	none
Cc1ccc(Nc2c(-c3ccc(N4CCOCC4)cc3)nc3cccc(C)n23)cc1	none
CCC(CC)n1c(=O)n(Cc2cc(C(C)C)no2)c2cc(C(=O)O)cnc21	none
Cc1cc2cc(C(=O)N3CCC4(CC3)C(=O)N(C)c3ccccc34)ccc2o1	none
Cc1nn(-c2ccc(C(C)(C)C)cc2)c(C)c1[C@@H]1C=C[C@@H](NC(=O)COCC(=O)O)C1	none
NC(=O)CN1C(=O)C2(SCC(=O)N2c2cccc(F)c2)c2ccccc21 (stereo not drawn)	none
CNC(=O)[C@@H](Cc1ccccc1)N1CCC[C@H]1C(=O)N1CCOCC1	none
COc1ncccc1-c1cnc2[nH]cc(CC(=O)Nc3ccncc3)c2c1	none
CC(=O)N(C1CC1)C1CCOC2(CCN(C(=O)NCc3ccccc3)CC2)C1 (stereo not drawn)	none
CCn1cc(C(=O)NCc2ccccc2Cl)c(=O)c2cc(S(=O)(=O)N3CCCCCC3)ccc21	none
COc1cccc(C(=O)N2CCC(N3C[C@H](O)C[C@H]3C(=O)N3CCc4ccccc43)CC2)c1	Pf Dd2 inh 2.5µM
Cc1nn(-c2ccc(C(C)(C)C)cc2)c(C)c1[C@@H]1C=C[C@@H](NC(=O)NC(C)C)C1	Pf Dd2 inh 10µM
Cc1ccc(Cn2cc(S(=O)(=O)c3cccc(Cl)c3)c(=O)c3cc(F)c(N4CCOCC4)cc32)cc1	none
CCC(=O)Nc1cc2c(cc1OC)C(c1ncnn1CC)CC(=O)N2 (stereo not drawn)	none
NC(=O)CN1C(=O)CO[C@H]2CN(Cc3ccc(Cl)cc3)C[C@H]21	none
Cc1ccsc1CN1CCCCCNC(=O)CC1c1ccccc1 (stereo not drawn)	Pf Dd2 inh 7.1µM
CN1CCN(c2ccc3ncn(-c4cccnc4)c(=O)c3n2)CC1	none
O=C(CC1CCOC2(CCN(S(=O)(=O)Cc3ccccc3)CC2)C1)N1CCOCC1 (stereo not drawn)	none
